# Bim-Mcl-1 – disrupts Bim peptide binding to human Mcl-1. Bead-based flow cytometry, Bim peptide-Mcl-1 binding. Q07820. inhibition, % at 10 µM. 190,000 compounds, 0.1% hits. AID 1009; in the data active = inhibition above about 40%;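 also: 0% = no compound tracer wells and 100% = peptide blocker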
# Mcl1 Bid PPI – disrupts binding of human Mcl-1 to Bid peptide; Q07820; TR-FRET Mcl-1/Bid-Dy647 peptide binding, 1536-well; inhibition, % at 21.7 µM; 220,000 compounds, 0.97% hits; AID 1021;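 active = compounds that cut the binding signal by more than half at the single screening dose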;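 also: His-tagged Mcl-1 with europium anti-His antibody binding Bid BH3 peptide; 0% = Mcl-1 plus peptide wells and 100% = peptide-only wells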
# GLD-1 RNA inh – GLD-1-TGE RNA interaction inhibition (C. elegans); inhibition, % at 5.96 µM; 320,000 compounds, 0.44% hits; AID 2280; purified GLD-1 + fluorescein TGE RNA, fluorescence polarization;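 active = percent inhibition above a per-plate cutoff, the plate mean of test compounds plus 3 SD, cut at about 30% in these data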;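 also: 0% = DMSO wells with GLD-1 and probe and 100% = wells lacking GLD-1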
# BCLXL inh – Bcl-xL (human) inhibition; Q07817; GST-Bcl-xL / FITC-Bim BH3 peptide fluorescence polarization; inhibition, % at 10.9 µM; 320,000 compounds, 0.7% hits;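 active = inhibition above the mean of all tested compounds plus 3 SD, cutoff set per campaign, cut at about 30% in these data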;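 also: 0% = DMSO wells and 100% = unlabeled Bim-BH3 peptide competitor; inhibitors lower millipolarization by displacing the labeled peptide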
# Target sequence (Q07817 whole entry, looked up): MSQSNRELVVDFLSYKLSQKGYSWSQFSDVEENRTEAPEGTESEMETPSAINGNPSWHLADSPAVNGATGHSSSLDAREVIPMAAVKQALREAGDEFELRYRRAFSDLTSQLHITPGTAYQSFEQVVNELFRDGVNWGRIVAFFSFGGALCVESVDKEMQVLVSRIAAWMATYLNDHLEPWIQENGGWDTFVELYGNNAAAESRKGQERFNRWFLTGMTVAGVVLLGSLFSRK
# Mcl1 Noxa PPI – disrupts binding of human Mcl-1 to Noxa peptide | Q07820 | TR-FRET Mcl-1/Noxa peptide binding, 2 h | inhibition, % at 21.7 µM | 220,000 compounds, 1.5% hits | AID 1022;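 active = compounds that cut the protein-peptide binding signal by more than 50% relative to plate controls in a single-dose test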;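 also: His-tagged Mcl-1 with rhodamine Noxa BH3 peptide and terbium anti-His antibody; 0% = Mcl-1 plus Noxa peptide wells and 100% = peptide-only wells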
# MCL1-BIM inh – inhibitors of human MCL1 binding to BIM-BH3 peptide; Q07820; GST-MCL1 / FITC-Bim-BH3 fluorescence polarization; inhibition, % at 10.9 µM; 320,000 compounds, 0.68% hits;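 active = inhibition above the mean inhibition of all tested compounds plus 3 SD, set per campaign, cut at about 40% in these data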;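 also: 0% = DMSO wells and 100% = unlabeled Bim-BH3 peptide control; higher means more loss of mP so more displacement of Bim peptide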
# Active calls of the source: *; x = no result shown. Hits are enriched below; roughly 2.3% of the tested compounds scored in any of these assays.
SMILES,Bim-Mcl-1,Mcl1 Bid PPI,GLD-1 RNA inh,BCLXL inh,Mcl1 Noxa PPI,MCL1-BIM inh
CC(C(=O)c1c[nH]c2ccccc12)N1CCN(C(=O)c2ccco2)CC1 (stereo not given),x,-31,-2,-1,6,-10
O=C1NC(=O)N(c2ccccc2)C(=O)/C1=C\c1ccc2c3c(cccc13)CC2,-4,12,-8,5,81*,8
C[C@]12CCC3C(CC[C@H]4C[C@@H](O)CC[C@]34C)C1CC[C@@H]2OC(=O)[C@H](N)CCCCN (stereo not given in full),x,x,-6,x,x,x
COc1cccc(-n2c(O)c(C=NCCN3CCNCC3)c(=O)[nH]c2=S)c1,x,x,4,9,x,10
C[N+]1(C)C2CC(OC(=O)C(CO)c3ccccc3)CC1C1OC12 (stereo not given),x,x,5,0,x,-8
COC(=O)C1=C(c2cccc(OCc3ccccc3)c2)C[C@@H]2CC[C@H]1N2C(=O)NCCc1ccc(F)cc1,x,x,0,2,x,6
COc1cc(C=C2C(=O)NC(=O)NC2=O)ccc1OS(=O)(=O)c1ccccc1[N+](=O)[O-],x,x,9,7,x,13
Cc1cccc(N2C(=O)/C(=C/N3CCN(C(=O)c4ccco4)CC3)C(=O)NC2=S)c1,-5,-27,-10,-19,62*,-16
CCn1nc(-c2ccccc2)nc2c(=O)n(C)c(=O)nc1-2,5,-20,128*,136*,-9,148*
COC(=O)C1=C(c2ccc(C(C)=O)cc2)C[C@@H]2CC[C@H]1N2C(=O)N1CCC(O)(c2ccc(Cl)cc2)CC1,x,x,0,4,x,4
CCOC(=O)c1c(N)n(Cc2ccco2)c2nc3ccccc3nc12,-3,-22,62*,43*,27,35
COc1ccccc1N1C(=O)NC(=O)/C(=C/c2ccc([N+](=O)[O-])s2)C1=O,x,-25,4,20,45,25
CCOC(=O)c1c(-n2c(C)cc(/C=C3/C(=O)NC(=O)N(CC)C3=O)c2C)sc2c1CCCC2,x,x,12,3,x,-2
CCOC(=O)c1cc(C(O)(C(=O)OC)C(F)(F)F)c(/N=C/N(C)C)o1 (stereo not given),0,-23,-1,5,86*,4
Cc1ccc(N2C(=O)/C(=C/c3ccc(CN(CCC#N)S(C)(=O)=O)o3)C(=O)NC2=S)cc1,0,-9,14,15,69*,35
COC(=O)C1=C(c2ccc(OC(F)(F)F)cc2)C[C@@H]2CC[C@H]1N2C(=O)NC1CCCCC1,x,x,2,6,x,4
Cc1ccc(S(=O)(=O)N2CN3CCN(C3)C2)cc1,-4,79*,6,3,11,5
Cc1ccc(-c2nc(N(C)C3CCN(C)CC3)c3ccccc3n2)cc1,-2,7,5,4,63*,3
COc1cc(N2CCOCC2)ccc1C=C1C(=O)NC(=O)NC1=O,42*,-45,4,0,2,-11
Cc1cc(C)c2c(ccc3cccc[n+]32)c1,x,x,3,3,x,-4
COc1ccc(CN2C(=O)NC(=O)/C(=C/c3ccc([N+](=O)[O-])s3)C2=O)cc1,x,5,-10,22,65*,26
C1CC2OC2CC1C1CO1 (stereo not given),x,x,5,1,x,-12
COc1ccc2[nH]c(C)c(CCNCc3cccnc3)c2c1,x,x,20,42*,x,41*
O=C1NC(=S)N(c2ccc(F)cc2)C(=O)/C1=C\c1ccoc1,0,37,x,x,79*,x
COC(=O)C1=C(c2ccccc2OCc2ccccc2)C[C@@H]2CC[C@H]1N2C(=O)NCc1ccc([N+](=O)[O-])cc1,x,x,-3,0,x,1
COC(=O)C1=C(c2ccc(Cl)c(C(F)(F)F)c2)C[C@@H]2CC[C@H]1N2C(=O)NC1CCCCC1,x,x,4,4,x,6
CCN1C(=O)C(=C/C=C/c2ccco2)C(=O)N(CC)C1=S,-11,47,-8,10,73*,-31
Cc1ccc(S(=O)(=O)N2CC2(C)CCl)cc1 (stereo not given),x,11,7,4,-8,3
COC(=O)C1=C(c2cccc(C#N)c2)C[C@@H]2CC[C@H]1N2C(=O)NC(C)C,x,x,3,3,x,-2
COc1ccc(N/N=C/c2c(O)n(-c3cccc(C)c3)c(=O)[nH]c2=O)cc1,0,-66,-8,40*,21,36
